Source: PubChem BioAssay AID1159580 (chemical genetic matrix, 2015)
Screen size: about 5,500 compounds; about 2,000 (36%) were called active. About 18% were inconclusive and are not listed. Cut-off read from the data, not from the text of the source: active = normalized growth mostly below about 0.91 (no sharp cut-off); inconclusive = no clear call, values can overlap the other calls; inactive = mostly above about 0.92. This is one part of the list.

Assay: chemical genetic growth profiling, strain panel (AID 1159580);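 note: tested at 20 µM; growth read once vehicle control cultures reached saturation at 30 °C; 1 = growth at the plate median or of vehicle wells; lower values mean less growth of the strain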
Settings: growth OD
[1] = S. cerevisiae deletion strains, locus YAL013W, strain DEP1, hits give low values
[2] = S. cerevisiae deletion strains, locus YBR229C, strain ROT2, hits give low values
[3] = S. cerevisiae deletion strains, locus YCL061C, strain MRC1, hits give low values
[4] = S. cerevisiae deletion strains, locus YDL101C, strain DUN1, hits give low values
[5] = S. cerevisiae deletion strains, locus YDR150W, strain NUM1, hits give low values
[6] = S. cerevisiae deletion strains, locus YEL061C, strain CIN8, hits give low values
[7] = S. cerevisiae deletion strains, locus YGR078C, strain PAC10, hits give low values
[8] = S. cerevisiae deletion strains, locus YHR030C, strain SLT2, hits give low values
[9] = S. cerevisiae deletion strains, locus YHR087W, strain rtc3, hits give low values
[10] = S. cerevisiae deletion strains, locus YJR043C, strain POL32, hits give low values
[11] = S. cerevisiae deletion strains, locus YJR075W, strain HOC1, hits give low values
[12] = S. cerevisiae deletion strains, locus YKL190W, strain CNB1, hits give low values
[13] = S. cerevisiae deletion strains, locus YLR039C, strain RIC1, hits give low values
[14] = S. cerevisiae deletion strains, locus YLR058C, strain SHM2 (second series), hits give low values
[15] = S. cerevisiae deletion strains, locus YLR085C, strain ARP6, hits give low values
[16] = S. cerevisiae deletion strains, locus YLR262C, strain YPT6, hits give low values
[17] = S. cerevisiae deletion strains, locus YML094W, strain GIM5, hits give low values
[18] = S. cerevisiae deletion strains, locus YMR219W, strain ESC1, hits give low values
[19] = S. cerevisiae deletion strains, locus YMR263W, strain SAP30, hits give low values
[20] = S. cerevisiae deletion strains, locus YNL128W, strain TEP1, hits give low values
[21] = S. cerevisiae deletion strains, locus YNL153C, strain GIM3, hits give low values
[22] = S. cerevisiae deletion strains, locus YNL298W, strain CLA4 (second series), hits give low values
[23] = S. cerevisiae deletion strains, locus YNL322C, strain KRE1, hits give low values
[24] = S. cerevisiae deletion strains, locus YNR030W, strain Alg12, hits give low values
[25] = S. cerevisiae deletion strains, locus YOL006C, strain TOP1, hits give low values
[26] = S. cerevisiae deletion strains, locus YPL055C, strain LGE1, hits give low values
[27] = S. cerevisiae deletion strains, locus YPL241C, strain CIN2, hits give low values
[28] = S. cerevisiae deletion strains, locus YPR135W, strain CTF4, hits give low values
[29] = S. cerevisiae strains, strain wild type, hits give low values
[30] = S. cerevisiae deletion strains, locus YGR229C, strain SMI1, hits give low values

Measured: normalized growth

CC(=O)CSc1nsc(SCC(C)=O)c1C#N
inactive: [1] 1.01 | [2] 1 | [3] 1.01 | [4] 0.974 | S. cerevisiae deletion strains, locus YDL134C, strain PPH21, hits give low values 1.01 | [5] 0.99 | [6] 1.02 | [7] 0.997 | [8] 0.992 | [9] 0.971 | [10] 1 | [11] 0.995 | [12] 1.01 | [13] 1.01 | [14] 0.992 | [15] 1 | [16] 0.962 | [17] 1.01 | [18] 0.989 | [19] 0.996 | [20] 1.01 | [21] 0.979 | [22] 0.988 | [23] 1.01 | [24] 0.986 | [25] 0.87 | [26] 0.903 | [27] 0.992 | [28] 0.918 | [29] 1

CCCc1ccc(OC)cc1NC(C)=O
inactive: [1] 1.01 | [2] 1.01 | [3] 1.03 | [4] 1 | [5] 0.95 | [6] 0.996 | [7] 1.02 | [30] 0.991 | [8] 1.06 | [9] 1 | [10] 1 | [11] 0.996 | [12] 0.991 | [13] 1.02 | [14] 1.02 | [15] 1.03 | [16] 0.987 | [17] 1.03 | [18] 1.01 | [19] 1.01 | [21] 1.03 | [22] 1.05 | [23] 1.01 | [24] 1.02 | [25] 1.06 | [26] 0.99 | [27] 0.999 | [28] 1.06 | [29] 0.999

COc1ccc2[nH]c(I)c(CCNC(C)=O)c2c1
inactive: [1] 1.03 | S. cerevisiae deletion strains, locus YAL040C, strain CLN3, hits give low values 0.959 | S. cerevisiae deletion strains, locus YCL061C, strain MRC1 (second series), hits give low values 1.01 | S. cerevisiae deletion strains, locus YDR363W, strain ESC2, hits give low values 1.02 | S. cerevisiae deletion strains, locus YER002W, strain NOP16, hits give low values 1.01 | [7] 1.02 | [30] 0.998 | [20] 1.1 | [21] 0.997 | S. cerevisiae deletion strains, locus YNL175C, strain NOP13, hits give low values 1.01 | S. cerevisiae deletion strains, locus YNL197C, strain WHI3, hits give low values 1.01 | S. cerevisiae deletion strains, locus YNL224C, strain SQS1, hits give low values 1.02 | [23] 1.02 | [26] 1.09 | [27] 1.01
active: [11] 1.11 [resistant]
